Data on one compound can be found in PubChem BioAssay AID651871 (Sanford-Burnham Center for Chemical Genomics, 2012).

The experiment deals with HL-1. Kind of experiment: cardiomyocyte survival under oxidative or metabolic stress – cell-based, panel, H9c2 and HL-1, ATP luminescence, set 2, SAR follow-up (AID 651871).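 Further: cells exposed to stressor for 2 h before ATP readout; reference of the scale not given here.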 To be noted: H9c2/HL-1 cardiomyocytes, 2-deoxyglucose stress, with 2-deoxyglucose, run 10, at 19.8 µM (top of the series).

Each structure is given as a SMILES string.

In turn, `COc1ccc2c(c1OC)C(=O)N1c3ccccc3C(=O)N(Cc3cccc(Cl)c3Cl)C21` (stereo unspecified) had an activity (protection/inhibition) of 33.5%.
